The subject of assay [1] is Noggin (protein binding on small-molecule microarray). Put plainly: Noggin binders on small-molecule microarray, primary screen, biochemical, 635/667 nm fluorescence (AID 1095).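 Note: score merges 667 nm feature fluorescence with signal to noise over triplicate slides.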 The following applies: 635 nm fluorescence, higher = more signal.
The target in assay [2] is Neurogenic locus notch homolog protein 3 (Homo sapiens) (UniProt Q9UM47). Put plainly: NOTCH3 binders on small-molecule microarray, primary screen, biochemical, 635/667 nm fluorescence (AID 1096). The following applies: NOTCH3 binding, 635 nm fluorescence, higher = more signal.
Chain of Neurogenic locus notch homolog protein 3 (Homo sapiens) (Q9UM47 whole entry, looked up): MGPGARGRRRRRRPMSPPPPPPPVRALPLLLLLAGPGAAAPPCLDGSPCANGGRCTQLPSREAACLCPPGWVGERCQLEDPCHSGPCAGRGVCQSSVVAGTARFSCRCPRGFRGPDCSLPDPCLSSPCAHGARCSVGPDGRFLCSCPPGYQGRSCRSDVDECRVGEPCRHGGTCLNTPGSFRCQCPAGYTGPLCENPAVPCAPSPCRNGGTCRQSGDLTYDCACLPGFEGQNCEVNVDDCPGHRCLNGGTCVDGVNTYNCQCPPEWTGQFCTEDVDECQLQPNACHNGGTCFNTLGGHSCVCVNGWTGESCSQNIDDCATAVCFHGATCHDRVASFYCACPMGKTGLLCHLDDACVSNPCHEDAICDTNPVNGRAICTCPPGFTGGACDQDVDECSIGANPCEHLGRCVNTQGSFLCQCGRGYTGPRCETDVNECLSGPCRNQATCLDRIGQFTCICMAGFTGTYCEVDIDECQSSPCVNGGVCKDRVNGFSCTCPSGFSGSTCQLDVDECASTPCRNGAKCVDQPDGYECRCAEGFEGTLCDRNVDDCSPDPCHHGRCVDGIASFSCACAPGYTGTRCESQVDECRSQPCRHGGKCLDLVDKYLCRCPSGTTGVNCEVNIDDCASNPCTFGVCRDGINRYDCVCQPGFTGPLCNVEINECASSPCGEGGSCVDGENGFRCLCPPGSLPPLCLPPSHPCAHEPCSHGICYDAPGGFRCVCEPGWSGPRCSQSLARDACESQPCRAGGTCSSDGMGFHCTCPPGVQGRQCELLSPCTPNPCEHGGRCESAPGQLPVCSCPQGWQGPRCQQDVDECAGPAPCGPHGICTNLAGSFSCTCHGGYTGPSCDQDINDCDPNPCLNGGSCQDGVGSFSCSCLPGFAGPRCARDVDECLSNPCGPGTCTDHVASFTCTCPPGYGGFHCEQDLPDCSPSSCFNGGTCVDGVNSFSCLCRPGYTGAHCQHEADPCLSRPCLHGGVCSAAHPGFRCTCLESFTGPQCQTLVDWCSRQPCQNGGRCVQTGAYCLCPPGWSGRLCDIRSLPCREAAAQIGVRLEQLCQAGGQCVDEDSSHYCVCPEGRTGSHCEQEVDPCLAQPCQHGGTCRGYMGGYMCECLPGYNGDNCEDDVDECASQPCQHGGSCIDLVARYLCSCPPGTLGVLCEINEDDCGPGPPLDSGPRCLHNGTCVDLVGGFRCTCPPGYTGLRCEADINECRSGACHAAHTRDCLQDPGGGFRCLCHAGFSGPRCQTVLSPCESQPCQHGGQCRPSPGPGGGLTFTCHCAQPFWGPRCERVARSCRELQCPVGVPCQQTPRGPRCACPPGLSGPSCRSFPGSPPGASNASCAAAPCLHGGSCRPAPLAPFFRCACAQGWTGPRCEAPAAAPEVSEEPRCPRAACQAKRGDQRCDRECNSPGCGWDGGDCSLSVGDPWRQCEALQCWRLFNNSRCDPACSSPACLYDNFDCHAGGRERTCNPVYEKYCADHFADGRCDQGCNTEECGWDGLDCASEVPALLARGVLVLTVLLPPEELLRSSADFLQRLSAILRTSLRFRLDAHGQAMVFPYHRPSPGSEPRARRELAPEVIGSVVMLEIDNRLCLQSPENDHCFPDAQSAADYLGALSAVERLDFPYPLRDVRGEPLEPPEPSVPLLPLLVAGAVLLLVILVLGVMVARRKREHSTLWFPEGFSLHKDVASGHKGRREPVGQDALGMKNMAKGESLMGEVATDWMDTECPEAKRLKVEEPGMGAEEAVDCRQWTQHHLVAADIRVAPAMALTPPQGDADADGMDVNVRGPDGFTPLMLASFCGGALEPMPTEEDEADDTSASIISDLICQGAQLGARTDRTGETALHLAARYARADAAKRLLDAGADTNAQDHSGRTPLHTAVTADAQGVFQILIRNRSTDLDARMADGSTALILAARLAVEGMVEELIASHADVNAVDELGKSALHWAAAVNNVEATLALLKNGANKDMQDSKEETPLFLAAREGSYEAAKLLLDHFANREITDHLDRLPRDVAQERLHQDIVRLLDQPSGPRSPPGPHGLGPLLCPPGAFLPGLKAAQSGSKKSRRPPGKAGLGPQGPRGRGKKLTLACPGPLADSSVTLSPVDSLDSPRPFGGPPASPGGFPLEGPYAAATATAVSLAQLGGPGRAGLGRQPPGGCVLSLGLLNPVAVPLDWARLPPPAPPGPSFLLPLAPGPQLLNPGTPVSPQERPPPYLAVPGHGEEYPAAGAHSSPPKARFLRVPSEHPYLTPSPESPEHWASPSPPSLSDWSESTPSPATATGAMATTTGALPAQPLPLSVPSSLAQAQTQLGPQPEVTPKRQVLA
The nature of assay [3]: small-molecule microarray binders of probe aEGFR, primary screen, biochemical, biotinylated probe, 635/667 nm fluorescence (AID 1097).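 Note: probe is a biotinylated anti-EGFR antibody binding compounds printed on slides; score combines fluorescence near 667 nm and signal to noise of each spot.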 The note with it: higher = more signal.
Assay [4] concerns Plasmodium falciparum Sir2 (PF13_0152, Sir2A). Put plainly: pfSir2 binders on small-molecule microarrays, primary screen, biochemical, small-molecule microarray, 635 nm fluorescence (AID 1098).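 Note: score merges spot fluorescence intensity with its signal-to-noise ratio.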 The following applies: small-molecule microarray binding, fluorescence 635 nm; higher = more signal.
The nature of assay [5]: small-molecule microarray binders of probe aDKK1, primary screen, biochemical, biotinylated probe, 635/667 nm fluorescence (AID 1099).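 Note: score merges 667nm spot fluorescence with signal to noise across triplicate slides.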 The note with it: higher = more signal.
A short description of assay [6]: small-molecule microarray binders of probe aCHRDL2, primary screen, biochemical, biotinylated probe, 635/667 nm fluorescence (AID 1100). The following applies: higher = more signal.
The nature of assay [7]: splicing luciferase reporter signal modulators, primary screen, spliceosome inhibition project, cell-based, HEK293, splice +/- reporter (AID 1101).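 Note: HEK293 cells carrying a splicing-competent luciferase reporter gene; test concentration not given here.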 The note with it: luminescence, 24 h, higher = more signal, called active from +8 up or from −8 down.
For assay [8], the target named is Fibroblast growth factor 10 (Homo sapiens) (UniProt O15520). Nature of the assay: FGF10 binders on small-molecule microarrays, primary screen, biochemical, small-molecule microarray, 635 nm fluorescence (AID 1102). The following applies: FGF10 binding, fluorescence 635 nm, higher = more signal.
Chain of Fibroblast growth factor 10 (Homo sapiens) (O15520 whole entry, looked up): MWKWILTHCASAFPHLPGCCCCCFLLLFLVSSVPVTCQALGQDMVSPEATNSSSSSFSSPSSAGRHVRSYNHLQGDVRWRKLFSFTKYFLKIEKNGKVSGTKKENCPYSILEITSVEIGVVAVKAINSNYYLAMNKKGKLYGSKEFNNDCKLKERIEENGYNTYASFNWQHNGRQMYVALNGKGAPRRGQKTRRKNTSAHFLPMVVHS
Assay [9] relates to glycogen synthase kinase-3 (GSK3A per assay name; protocol says GSK3B). Nature of the assay: GSK3 binders on small-molecule microarrays, primary screen, biochemical, small-molecule microarray, 635 nm fluorescence, GSK3A (AID 1103). Note: the record names both GSK3A and GSK3B. The following applies: small-molecule microarray binding, fluorescence 635 nm; higher = more signal.
For assay [10], the target named is Epidermal growth factor receptor (Homo sapiens) (UniProt P00533). Nature of the assay: EGFR binders on small-molecule microarrays, primary screen, biochemical, small-molecule microarray, 635 nm fluorescence (AID 1104).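 Note: score merges 667 nm emission intensity with spot signal to noise over triplicate slides.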 The following applies: EGFR binding, higher = more signal.
Chain of Epidermal growth factor receptor (Homo sapiens) (P00533 whole entry, looked up): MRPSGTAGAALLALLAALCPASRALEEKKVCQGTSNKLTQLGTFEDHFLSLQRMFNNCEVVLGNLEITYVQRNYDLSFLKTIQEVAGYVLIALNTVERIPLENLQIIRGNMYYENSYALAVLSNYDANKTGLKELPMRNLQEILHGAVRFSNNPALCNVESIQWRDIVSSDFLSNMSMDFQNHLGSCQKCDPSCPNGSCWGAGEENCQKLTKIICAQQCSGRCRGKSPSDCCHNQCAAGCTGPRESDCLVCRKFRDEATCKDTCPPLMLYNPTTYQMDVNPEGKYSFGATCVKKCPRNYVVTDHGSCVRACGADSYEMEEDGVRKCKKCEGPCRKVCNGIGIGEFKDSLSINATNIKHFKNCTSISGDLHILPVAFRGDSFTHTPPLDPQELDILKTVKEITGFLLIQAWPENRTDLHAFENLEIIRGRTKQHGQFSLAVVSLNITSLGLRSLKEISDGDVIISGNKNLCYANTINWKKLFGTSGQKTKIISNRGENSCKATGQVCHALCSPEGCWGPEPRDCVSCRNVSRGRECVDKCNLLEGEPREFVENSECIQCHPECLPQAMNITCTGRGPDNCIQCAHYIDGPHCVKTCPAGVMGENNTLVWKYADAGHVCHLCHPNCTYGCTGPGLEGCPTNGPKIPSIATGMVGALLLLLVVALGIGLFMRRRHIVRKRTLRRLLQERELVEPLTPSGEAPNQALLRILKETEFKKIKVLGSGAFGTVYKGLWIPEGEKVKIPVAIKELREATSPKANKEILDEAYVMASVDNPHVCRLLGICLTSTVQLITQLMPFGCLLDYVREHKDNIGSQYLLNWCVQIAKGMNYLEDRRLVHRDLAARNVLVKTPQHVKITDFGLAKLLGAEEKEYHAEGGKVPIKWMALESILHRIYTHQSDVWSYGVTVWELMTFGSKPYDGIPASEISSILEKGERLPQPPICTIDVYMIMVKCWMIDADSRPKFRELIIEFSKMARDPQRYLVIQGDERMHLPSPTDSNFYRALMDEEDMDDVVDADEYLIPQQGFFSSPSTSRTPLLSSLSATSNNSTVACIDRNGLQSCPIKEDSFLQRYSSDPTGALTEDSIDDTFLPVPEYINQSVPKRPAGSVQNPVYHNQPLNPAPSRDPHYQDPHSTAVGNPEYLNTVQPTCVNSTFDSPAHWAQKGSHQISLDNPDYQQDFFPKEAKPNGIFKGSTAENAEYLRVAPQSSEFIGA
Assay [11] deals with Follistatin-related protein 3 (Homo sapiens) (UniProt O95633). Put plainly: FSTL3 binders on small-molecule microarrays, primary screen, biochemical, small-molecule microarray, 635 nm fluorescence (AID 1105).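 Note: score merges emission near 667 nm and signal to noise per printed spot across three slides.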 The note with it: FSTL3 binding, higher = more signal.
Chain of Follistatin-related protein 3 (Homo sapiens) (O95633 whole entry, looked up): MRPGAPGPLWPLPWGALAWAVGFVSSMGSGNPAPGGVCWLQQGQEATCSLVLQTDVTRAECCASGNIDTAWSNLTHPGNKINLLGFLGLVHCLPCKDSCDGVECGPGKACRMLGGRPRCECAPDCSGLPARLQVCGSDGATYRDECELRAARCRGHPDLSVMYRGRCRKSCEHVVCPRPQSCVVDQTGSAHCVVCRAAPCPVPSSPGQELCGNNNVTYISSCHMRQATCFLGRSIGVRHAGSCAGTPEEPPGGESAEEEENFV
Assay [12] addresses Dickkopf-related protein 1 (Homo sapiens) (UniProt O94907). Put plainly: DKK1 binders on small-molecule microarrays, primary screen, biochemical, small-molecule microarray, 635 nm fluorescence scan (AID 1106).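 Note: score merges emission near 667 nm with signal to noise over three replicate slides.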 The following applies: DKK1 binding, higher = more signal.
Assay [13] relates to Inhibin beta A chain (activin A). Nature of the assay: INHBA (activin A) binders on microarrays, primary screen, biochemical, small-molecule microarray, 635 nm fluorescence scan (AID 1107).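 Note: mouse activin A protein probed at 4.33 µg/mL on printed slides; score merges bound-protein fluorescence near 667 nm with spot signal-to-noise.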 The note with it: small-molecule microarray binding, higher = more signal.
Assay [14] relates to Human papillomavirus type 1a protein E7 (residues 44-93). Put plainly: HPV1a E7 fragment binders on microarrays, primary screen, biochemical, small-molecule microarray, residues 44-93, 635 nm fluorescence (AID 1108).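 Note: E7 fragment applied at 1 µg/mL in TBST for 1 h at 4 C; score combines spot fluorescence with its signal to noise ratio.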 The note with it: small-molecule microarray binding, fluorescence 635 nm; higher = more signal.
The nature of assay [15]: modulators of HCV replicon luciferase signal, primary screen, HCV replication inhibitor project, Huh7 cells, luciferase reporter (AID 1109).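 Note: huh7 hepatoma cells harbouring a luciferase neomycin HCV replicon reporter; luciferase luminescence as measure of HCV replicon replication; test concentration not given here.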 The following applies: 48 h, higher = more signal.
Assay [16] has as its target Left-right determination factor 2 (Homo sapiens) (UniProt O00292). Put plainly: LEFTY2 binders on small-molecule microarrays, primary screen, biochemical, small-molecule microarray, 635 nm fluorescence scan (AID 1110). The note with it: LEFTY2 binding, higher = more signal.
For assay [17], the target named is Calmodulin-1 (Homo sapiens) (UniProt P0DP23). Nature of the assay: CALM1 binders on microarrays, EGTA buffer, profiling panel, biochemical, small-molecule microarray, Cy5-labelled CALM1 (AID 1111).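 Note: labelled calmodulin applied in Tris saline Tween buffer holding calcium plus EGTA and DTT.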 The note with it: Cy5-CALM1 binding fluorescence, higher = more signal.
The target is the same in assay [18]. Nature of the assay: calcium-bound CALM1 binders on microarrays, profiling panel, artefact control for SMM control-protein annotation, biochemical, small-molecule microarray, Cy5-labelled CALM1, plus calcium (AID 1112).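 Note: score merges spot fluorescence with signal to noise from triplicate slides.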 The note with it: Cy5-CALM1 binding fluorescence, higher = more signal.
The nature of assay [19]: small-molecule microarray binders of probe aWnt5a, primary screen, biochemical, biotinylated probe, 635/667 nm fluorescence (AID 1113).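 Note: score merges 667 nm fluorescence intensity with signal-to-noise per printed feature.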 The note with it: higher = more signal.
A short description of assay [20]: small-molecule microarray binders of probe aShh, primary screen, biochemical, biotinylated probe, 635/667 nm fluorescence (AID 1114).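 Note: probe is biotin-labelled aShh protein from a stem cell growth factor screen; measures binding of labelled protein to compounds printed on the slide; score merges feature fluorescence at 667 nm with signal-to-noise.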 The note with it: higher = more signal.

Calls of active or inactive are those of the source.

Chain of Dickkopf-related protein 1 (Homo sapiens) (O94907 whole entry, looked up): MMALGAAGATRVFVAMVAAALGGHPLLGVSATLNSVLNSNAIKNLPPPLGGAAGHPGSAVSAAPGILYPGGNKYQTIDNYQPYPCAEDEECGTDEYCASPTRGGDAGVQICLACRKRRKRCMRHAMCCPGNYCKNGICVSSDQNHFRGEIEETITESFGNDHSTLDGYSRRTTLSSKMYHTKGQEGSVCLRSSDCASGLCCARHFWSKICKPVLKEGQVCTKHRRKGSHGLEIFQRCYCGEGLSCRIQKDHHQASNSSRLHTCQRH
Chain of Left-right determination factor 2 (Homo sapiens) (O00292 whole entry, looked up): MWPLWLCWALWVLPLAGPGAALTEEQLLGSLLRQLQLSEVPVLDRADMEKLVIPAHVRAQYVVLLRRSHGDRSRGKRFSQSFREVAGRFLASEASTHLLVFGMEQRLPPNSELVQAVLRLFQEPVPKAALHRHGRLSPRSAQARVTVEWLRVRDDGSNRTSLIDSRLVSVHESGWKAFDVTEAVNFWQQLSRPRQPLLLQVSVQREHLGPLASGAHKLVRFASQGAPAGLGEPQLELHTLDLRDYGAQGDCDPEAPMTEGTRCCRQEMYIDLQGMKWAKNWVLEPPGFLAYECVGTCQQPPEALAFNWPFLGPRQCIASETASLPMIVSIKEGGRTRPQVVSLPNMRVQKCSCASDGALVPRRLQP

Consider `CC(=O)NCCCC[C@@H]1NC(=O)[C@@H]2C[C@H](C(=O)O)[C@H](c3cccc(OCCO)c3)N2C1=O`, for which the composite z-score is 1.6 in assay [1]; 0.58 in assay [2]; 0.0437 in [3]; 1.25 in assay [4]; -0.018 in [5]; -0.37 in assay [6]. The composite z-score in assay [8] is 1.13; in assay [9], 1.21; in assay [10], 0.782; in assay [11] it was 0.787; in [12] it was 1.21; in assay [13], -0.456. The composite z-score in [14] was 0.952; in assay [16] it was 1.46; in [17], -0.188; in assay [18] it was -0.789; in [19] it was -0.0403; in assay [20], -0.0626. Besides, the z-score in assay [7] is -0.877 (inactive); in assay [15], 0.436.

Take `COC(=O)C1=CC(c2ccc(CO)cc2)=CC(c2cccs2)N(C)C=C1C(=O)OC` (stereo not given): the composite z-score in [1] was -0.853; in assay [2], 0.302; in assay [3], -0.135; in assay [4], 1.52; in assay [5], 0.772; in assay [6], 1.13. Moreover, the composite z-score in assay [8] was -0.0489; in [9], -0.57; in assay [10] it was -0.407; in assay [11] it was 0.409; in assay [12], -0.813; in assay [13], 1.46. Also, the composite z-score is -0.526 in assay [14]; -0.76 in assay [16]; 1.36 in [17]; 0.774 in [18]; -0.096 in assay [19]; 0.138 in assay [20]. Also, the z-score in [7] was -1.77 (inactive); in assay [15], -0.176.

For `COCCCNC(=O)[C@@]1(CCS(=O)(=O)c2ccccc2)N=C(c2ccc(OCCCO)cc2)O[C@H]1c1ccccc1CN=[N+]=[N-]`, the composite z-score in [1] stood at 1.9; in assay [2] it was 1.07; in [3], 0.242; in assay [4], 1.14; in assay [5] it was 1.17; in assay [6] it was 1.12. For the same compound, the composite z-score in assay [8] came to 1.14; in [9], 1.31; in assay [10], 0.184; in [11], 0.847; in assay [12] it was 0.245; in assay [13], 1.22. For the same compound, the composite z-score came to 1.13 in assay [14]; 0.266 in assay [16]; 2.02 in assay [17]; 0.986 in assay [18]; 0.183 in assay [19]; 0.81 in assay [20]. The values for the z-score in assay [7] and in [15] were -0.594 (inactive) and -2.04, respectively.

Take `COCCOC(=O)N1C(=O)[C@@]2(c3cc(C#CC4(O)CCCCCC4)ccc31)[C@H](c1ccccc1OCCO)N1[C@H](c3ccccc3)[C@H](c3ccccc3)OC(=O)[C@H]1[C@@H]2C(=O)Nc1nc2ccccc2s1`: the composite z-score in [1] was determined as 0.724; in assay [2] it was 1.09; in [3] it was 0.0403; in assay [4], 0.81; in assay [5] it was 0.55; in assay [6] it was 0.65. In addition, the composite z-score in assay [8] was determined as 0.989; in [9], 1.23; in assay [10] it was 0.45; in assay [11], 1.07; in [12], 0.816; in assay [13], 0.995. In addition, the composite z-score was 0.425 in assay [14]; 0.636 in assay [16]; 1.59 in [17]; 0.941 in [18]; 0.0317 in assay [19]; 0.275 in [20]. Besides, the results for the z-score in assay [7] and in assay [15] were -0.318 (inactive) and -1.51, respectively.

Turning to `COc1ccc([Si](C)(C)[C@H]2[C@H](CCO)O[C@@]3(C(=O)N(Cc4ccc(N5C(=O)c6cccc7cccc5c67)cc4)c4ccccc43)[C@@H]2C)cc1`, the composite z-score is -0.688 in assay [1]; -0.601 in assay [2]; -0.272 in assay [3]; 0.706 in [4]; 0.147 in assay [5]; 0.742 in [6]. Moreover, the composite z-score in [8] was -0.0426; in assay [9] it was -0.603; in assay [10] it was -0.482; in [11], -0.959; in assay [12] it was -0.397; in [13] it was 0.48. Also, the composite z-score in [14] is 0.0848; in assay [16], -0.385; in assay [17] it was 1.57; in assay [18] it was 1.28; in assay [19], -0.129; in assay [20], -0.138. For the same compound, the z-score was -2.46 (inactive) in assay [7] and -4.78 in assay [15].

Values taken from PubChem BioAssay.
